In PubChem BioAssay AID1159580 (chemical genetic matrix, 2015):
Among all 5,500 compounds or so, about 2,000 (36%) were called active. Roughly 18% stayed inconclusive and do not appear here. Rule as the data show it: active = normalized growth mostly below about 0.91 (no sharp cut-off); inconclusive = no clear call, values can overlap the other calls; inactive = mostly above about 0.92. This is one part of the list.

Assay: chemical genetic growth profiling, strain panel (AID 1159580);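 also: tested at 20 µM; growth read once vehicle control cultures reached saturation at 30 °C; 1 = growth at the plate median or of vehicle wells; lower values mean less growth of the strain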
Settings: growth OD

Measured: normalized growth

N[C@@H](CCC(=O)N[C@@H](CS)C(=O)NCC(=O)O)C(=O)O
inactive: S. cerevisiae deletion strains, locus YKL009W, strain mrt4, stronger effect = lower value 0.954 | S. cerevisiae deletion strains, locus YKL068W, stronger effect = lower value 0.996 | S. cerevisiae deletion strains, locus YKL085W, strain MDH1 (second series), stronger effect = lower value 0.979 | S. cerevisiae deletion strains, locus YKL085W, strain MDH1, stronger effect = lower value 0.979 | S. cerevisiae deletion strains, locus YKL160W, strain elf1, stronger effect = lower value 0.978 | S. cerevisiae deletion strains, locus YKL190W, strain CNB1, stronger effect = lower value 0.993 | S. cerevisiae deletion strains, locus YKR001C, strain vps1, stronger effect = lower value 0.994 | S. cerevisiae deletion strains, locus YKR026C, strain gcn3, stronger effect = lower value 0.987 | S. cerevisiae deletion strains, locus YKR091W, strain srl3, stronger effect = lower value 0.985 | S. cerevisiae deletion strains, locus YLL001W, strain dnm1, stronger effect = lower value 0.963 | S. cerevisiae deletion strains, locus YLL026W, stronger effect = lower value 0.975 | S. cerevisiae deletion strains, locus YLL041C, strain sdh2, stronger effect = lower value 1 | S. cerevisiae deletion strains, locus YLR027C, strain aat2, stronger effect = lower value 0.97 | S. cerevisiae deletion strains, locus YLR039C, strain RIC1, stronger effect = lower value 0.981 | S. cerevisiae deletion strains, locus YLR058C, strain SHM2, stronger effect = lower value 0.996 | S. cerevisiae deletion strains, locus YLR102C, strain apc9, stronger effect = lower value 0.986 | S. cerevisiae deletion strains, locus YLR113W, strain HOG1, stronger effect = lower value 0.97 | S. cerevisiae deletion strains, locus YLR221C, strain rsa3, stronger effect = lower value 1 | S. cerevisiae deletion strains, locus YLR258W, strain gsy2, stronger effect = lower value 1.01 | S. cerevisiae deletion strains, locus YLR262C, strain YPT6 (second series), stronger effect = lower value 1 | S. cerevisiae deletion strains, locus YLR262C, strain YPT6, stronger effect = lower value 0.92 | S. cerevisiae deletion strains, locus YLR268W, strain sec22, stronger effect = lower value 0.983 | S. cerevisiae deletion strains, locus YLR320W, strain mms22, stronger effect = lower value 1.02 | S. cerevisiae deletion strains, locus YLR330W, strain CHS5, stronger effect = lower value 0.999 | S. cerevisiae deletion strains, locus YLR342W, strain FKS1 (second series), stronger effect = lower value 1.03 | S. cerevisiae deletion strains, locus YLR342W, strain FKS1, stronger effect = lower value 0.982 | S. cerevisiae deletion strains, locus YLR357W, strain rsc2, stronger effect = lower value 0.973 | S. cerevisiae deletion strains, locus YLR370C, strain arc18, stronger effect = lower value 0.985 | S. cerevisiae deletion strains, locus YLR371W, strain rom2, stronger effect = lower value 0.979 | S. cerevisiae deletion strains, locus YLR384C, strain iki3, stronger effect = lower value 0.98 | S. cerevisiae deletion strains, locus YLR418C, strain cdc73, stronger effect = lower value 0.98 | S. cerevisiae deletion strains, locus YML016C, strain PPZ1, stronger effect = lower value 1 | S. cerevisiae deletion strains, locus YML032C, strain rad52, stronger effect = lower value 0.989 | S. cerevisiae deletion strains, locus YML120C, strain ndi1, stronger effect = lower value 0.981 | S. cerevisiae deletion strains, locus YML124C, strain tub3, stronger effect = lower value 0.995 | S. cerevisiae deletion strains, locus YMR058W, strain fet3, stronger effect = lower value 0.99 | S. cerevisiae deletion strains, locus YMR078C, strain ctf18, stronger effect = lower value 0.977 | S. cerevisiae deletion strains, locus YMR125W, strain sto1, stronger effect = lower value 1 | S. cerevisiae deletion strains, locus YMR129W, stronger effect = lower value 1 | S. cerevisiae deletion strains, locus YMR205C, strain PFK2, stronger effect = lower value 0.993 | S. cerevisiae deletion strains, locus YMR223W, strain ubp8, stronger effect = lower value 0.985 | S. cerevisiae deletion strains, locus YMR231W, strain pep5, stronger effect = lower value 1.02 | S. cerevisiae deletion strains, locus YMR307W, strain GAS1, stronger effect = lower value 1.12 | S. cerevisiae deletion strains, locus YNL067W, strain RPL9B, stronger effect = lower value 0.969 | S. cerevisiae deletion strains, locus YNL071W, strain lat1, stronger effect = lower value 1.01 | S. cerevisiae deletion strains, locus YNL128W, strain TEP1, stronger effect = lower value 0.963 | S. cerevisiae deletion strains, locus YNL183C, strain NPR1, stronger effect = lower value 0.97 | S. cerevisiae deletion strains, locus YNL209W, strain ssb2, stronger effect = lower value 1.01 | S. cerevisiae deletion strains, locus YNL233W, strain BNI4, stronger effect = lower value 0.989 | S. cerevisiae deletion strains, locus YNL248C, strain rpa49, stronger effect = lower value 1.03 | S. cerevisiae deletion strains, locus YNL250W, strain rad50, stronger effect = lower value 0.987 | S. cerevisiae deletion strains, locus YNL271C, strain bni1, stronger effect = lower value 0.982 | S. cerevisiae deletion strains, locus YNL298W, strain CLA4, stronger effect = lower value 0.986 | S. cerevisiae deletion strains, locus YNL307C, strain MCK1, stronger effect = lower value 0.99 | S. cerevisiae deletion strains, locus YNL322C, strain KRE1 (second series), stronger effect = lower value 0.998 | S. cerevisiae deletion strains, locus YNR049C, strain mso1, stronger effect = lower value 0.996 | S. cerevisiae deletion strains, locus YNR052C, strain pop2, stronger effect = lower value 0.988 | S. cerevisiae deletion strains, locus YOL006C, strain TOP1, stronger effect = lower value 0.986 | S. cerevisiae deletion strains, locus YOL012C, strain htz1 0.759 | S. cerevisiae deletion strains, locus YOL147C, strain pex11, stronger effect = lower value 0.995 | S. cerevisiae deletion strains, locus YOR001W, strain rrp6, stronger effect = lower value 0.971 | S. cerevisiae deletion strains, locus YOR061W, strain CKA2, stronger effect = lower value 0.993 | S. cerevisiae deletion strains, locus YOR069W, strain VPS5, stronger effect = lower value 1 | S. cerevisiae deletion strains, locus YOR070C, strain gyp1, stronger effect = lower value 1.02 | S. cerevisiae deletion strains, locus YOR080W, strain dia2, stronger effect = lower value 0.988 | S. cerevisiae deletion strains, locus YOR083W, strain WHI5, stronger effect = lower value 0.973 | S. cerevisiae deletion strains, locus YOR106W, strain vam3, stronger effect = lower value 0.987 | S. cerevisiae deletion strains, locus YOR136W, strain idh2, stronger effect = lower value 0.993 | S. cerevisiae deletion strains, locus YOR144C, strain elg1, stronger effect = lower value 0.995 | S. cerevisiae deletion strains, locus YOR184W, strain ser1, stronger effect = lower value 0.989 | S. cerevisiae deletion strains, locus YOR231W, strain MKK1, stronger effect = lower value 0.966 | S. cerevisiae deletion strains, locus YOR265W, strain rbl2, stronger effect = lower value 0.996 | S. cerevisiae deletion strains, locus YOR270C, strain vph1, stronger effect = lower value 1.03 | S. cerevisiae deletion strains, locus YOR290C, strain snf2, stronger effect = lower value 1.01 | S. cerevisiae deletion strains, locus YOR316C, strain cot1, stronger effect = lower value 0.998 | S. cerevisiae deletion strains, locus YPL051W, strain arl3, stronger effect = lower value 0.993 | S. cerevisiae deletion strains, locus YPL078C, strain atp4, stronger effect = lower value 0.972 | S. cerevisiae deletion strains, locus YPL106C, strain sse1, stronger effect = lower value 0.985 | S. cerevisiae deletion strains, locus YPL240C, strain hsp82, stronger effect = lower value 1.01 | S. cerevisiae deletion strains, locus YPL241C, strain CIN2, stronger effect = lower value 0.993 | S. cerevisiae deletion strains, locus YPL256C, strain CLN2, stronger effect = lower value 0.913 | S. cerevisiae deletion strains, locus YPR119W, strain clb2, stronger effect = lower value 0.988 | S. cerevisiae deletion strains, locus YPR141C, strain kar3, stronger effect = lower value 0.981 | S. cerevisiae deletion strains, locus YPR163C, strain tif3, stronger effect = lower value 0.996 | S. cerevisiae deletion strains, locus YPR167C, strain met16, stronger effect = lower value 0.98 | S. cerevisiae deletion strains, strain wtn01, stronger effect = lower value 0.984 | S. cerevisiae strains, strain wild type, stronger effect = lower value 0.998
